From PubChem BioAssay (Tox21)
Active and inactive are the calls of the source. Unless noted, calls follow the shape of the dose curve; as a rule, active = well fitted curve in the direction sought with a large enough effect in the repeat runs; inconclusive = weak or mixed curves; inactive = no such curve, though single readings can be large; an effect the other way counts as inactive or inconclusive.

Legend:
[1] = system: thyroid hormone receptor (rat, GH3 cells); test: qHTS assay to identify small molecule agonists of the thyroid receptor (TR) signaling pathway (AID 743066; calls by dose curve; also: potency is read from the fitted curve at half-maximal effect)
[2] = target: Estrogen receptor (Homo sapiens) (UniProt P03372); test: qHTS assay to identify small molecule antagonists of the estrogen receptor alpha (ER-alpha) signaling pathway (AID 743069; active = well fitted curve in the direction sought with a large enough effect in the signal ratio in the repeat runs, not every such curve was filed as active; inconclusive = weak or mixed curves, or effect the other way; inactive = no such curve, though single readings can be large or run the other way; the % refers to the signal ratio; also: potency is read from the fitted curve at half-maximal effect)
Chain of Estrogen receptor (Homo sapiens) (P03372 whole entry, looked up): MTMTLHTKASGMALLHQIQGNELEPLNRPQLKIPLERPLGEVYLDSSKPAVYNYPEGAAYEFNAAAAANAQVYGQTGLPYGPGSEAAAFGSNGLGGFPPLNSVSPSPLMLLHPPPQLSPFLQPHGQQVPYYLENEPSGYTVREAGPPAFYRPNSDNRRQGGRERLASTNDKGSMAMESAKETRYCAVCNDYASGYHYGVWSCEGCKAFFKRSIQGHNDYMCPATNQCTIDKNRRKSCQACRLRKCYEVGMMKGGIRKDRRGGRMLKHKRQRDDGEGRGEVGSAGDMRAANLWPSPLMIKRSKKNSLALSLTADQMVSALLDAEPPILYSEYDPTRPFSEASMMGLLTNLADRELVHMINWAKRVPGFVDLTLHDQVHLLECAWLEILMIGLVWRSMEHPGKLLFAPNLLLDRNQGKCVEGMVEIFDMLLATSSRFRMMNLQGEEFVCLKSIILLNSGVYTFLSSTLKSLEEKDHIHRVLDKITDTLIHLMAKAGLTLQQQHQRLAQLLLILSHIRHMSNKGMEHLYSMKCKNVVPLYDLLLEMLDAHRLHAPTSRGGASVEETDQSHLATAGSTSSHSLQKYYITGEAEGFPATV
In short: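 HEK293 cells stably carrying an ER-alpha-UAS-bla beta-lactamase reporter were pre-cultured overnight in 2% charcoal-stripped FBS medium. Test compounds in DMSO were added together with 17beta-estradiol for 18 hr at 37C. Read-out was fluorescence after 2 hr with LiveBLAzer B/G FRET substrate at room temperature.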

[3] = qHTS assay to identify small molecule antagonists of the estrogen receptor alpha (ER-alpha) signaling pathway - cell viability counter screen (AID 743074; calls by dose curve; also: nearly all actives have a fitted effect of over 45% in size)
[4] = target: Estrogen receptor (Homo sapiens) (UniProt P03372); test: qHTS assay to identify small molecule agonists of the estrogen receptor alpha (ER-alpha) signaling pathway (AID 743075; calls by dose curve; also: potency is read from the fitted curve at half-maximal effect)
[5] = target: Estrogen receptor (Homo sapiens) (UniProt P03372); test: qHTS assay to identify small molecule agonists of the estrogen receptor alpha (ER-alpha) signaling pathway using the BG1 cell line (AID 743079); also: nearly all actives have a fitted effect of over 20% in size; also: potency is read from the fitted curve at half-maximal effect
[6] = qHTS assay to identify small molecule antagonists of the estrogen receptor alpha (ER-alpha) signaling pathway using the BG1 cell line (AID 743080; calls by dose curve; also: nearly all actives have a fitted effect of over 25% in size; also: potency is read from the fitted curve at half-maximal effect)
In short: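 Antagonist mode: compounds in DMSO were pinned onto BG1-Luc-4E2 cells alongside 17beta-estradiol agonist, incubated 21.5 h, and ERE-driven luciferase measured with ONE-Glo. Cytotoxicity was multiplexed using CellTiter-Fluor fluorescence.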

[7] = qHTS assay to identify small molecule antagonists of the estrogen receptor alpha (ER-alpha) signaling pathway using the BG1 cell line - cell viability counter screen (AID 743081);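 also: compound given together with 17beta-estradiol as the ER stimulus; series mostly up to about 70 µM; nearly all actives have a fitted effect of over 45% in size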
Aromatase (Homo sapiens) = Aromatase (Homo sapiens) (UniProt P11511); test: qHTS assay to identify aromatase inhibitors (AID 743083); also: nearly all actives have a fitted effect of over 55% in size; also: potency is read from the fitted curve at half-maximal effect
Chain of Aromatase (Homo sapiens) (P11511 whole entry, looked up): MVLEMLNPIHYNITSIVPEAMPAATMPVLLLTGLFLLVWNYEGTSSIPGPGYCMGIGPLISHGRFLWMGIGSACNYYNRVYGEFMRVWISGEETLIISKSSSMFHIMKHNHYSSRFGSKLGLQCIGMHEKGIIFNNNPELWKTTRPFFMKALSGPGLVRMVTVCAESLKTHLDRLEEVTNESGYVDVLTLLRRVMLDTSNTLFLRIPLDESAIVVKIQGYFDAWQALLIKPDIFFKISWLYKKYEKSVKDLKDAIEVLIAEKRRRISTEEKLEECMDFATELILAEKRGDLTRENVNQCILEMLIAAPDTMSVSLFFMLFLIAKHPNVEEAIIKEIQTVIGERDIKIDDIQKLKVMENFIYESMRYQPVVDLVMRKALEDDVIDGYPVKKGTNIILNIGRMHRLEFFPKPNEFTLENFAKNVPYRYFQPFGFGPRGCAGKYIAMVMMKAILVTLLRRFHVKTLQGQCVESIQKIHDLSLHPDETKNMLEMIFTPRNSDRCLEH

[8] = qHTS assay to identify aromatase inhibitors - cell viability counter screen (AID 743084);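 also: cells stimulated with testosterone during compound exposure; nearly all actives have a fitted effect of over 55% in size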
[9] = target: Aryl hydrocarbon receptor (Homo sapiens) (UniProt P35869); test: qHTS assay to identify small molecule that activate the aryl hydrocarbon receptor (AhR) signaling pathway (AID 743085); also: nearly all actives have a fitted effect of over 15% in size; also: potency is read from the fitted curve at half-maximal effect
Chain of Aryl hydrocarbon receptor (Homo sapiens) (P35869 whole entry, looked up): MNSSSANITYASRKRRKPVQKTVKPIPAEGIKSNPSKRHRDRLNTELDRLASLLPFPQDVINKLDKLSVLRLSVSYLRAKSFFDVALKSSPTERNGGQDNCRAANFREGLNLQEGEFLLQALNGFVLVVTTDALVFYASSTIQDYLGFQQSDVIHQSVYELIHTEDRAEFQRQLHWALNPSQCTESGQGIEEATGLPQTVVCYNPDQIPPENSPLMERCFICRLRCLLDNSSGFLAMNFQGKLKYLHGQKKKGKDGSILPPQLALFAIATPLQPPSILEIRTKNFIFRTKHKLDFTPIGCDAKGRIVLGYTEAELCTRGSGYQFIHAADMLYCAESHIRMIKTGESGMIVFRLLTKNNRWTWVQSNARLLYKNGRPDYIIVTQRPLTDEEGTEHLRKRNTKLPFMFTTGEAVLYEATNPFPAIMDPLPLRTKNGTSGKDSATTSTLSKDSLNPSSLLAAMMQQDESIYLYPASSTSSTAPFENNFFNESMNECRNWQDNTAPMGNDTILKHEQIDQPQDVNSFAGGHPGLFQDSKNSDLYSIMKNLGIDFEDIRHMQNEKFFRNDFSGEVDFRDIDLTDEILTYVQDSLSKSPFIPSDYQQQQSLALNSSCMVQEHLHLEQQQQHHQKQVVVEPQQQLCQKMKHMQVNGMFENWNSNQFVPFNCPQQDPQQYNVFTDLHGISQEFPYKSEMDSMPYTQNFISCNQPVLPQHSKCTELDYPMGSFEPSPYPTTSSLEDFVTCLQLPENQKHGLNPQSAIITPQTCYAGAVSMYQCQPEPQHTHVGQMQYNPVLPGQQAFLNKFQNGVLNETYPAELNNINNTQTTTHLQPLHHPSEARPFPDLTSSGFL
In short: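 Reporter assay in engineered HepG2 line HG2L7.5c1, whose plasmid carries twenty dioxin responsive elements upstream of firefly luciferase. Treatment lasted 24 h at 37C; ONE-Glo luminescence gauged induction.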

Measured: Potency

O=C1CCCCCO1
inactive: all assays above

CCN(CC)CCc1nc(-c2ccccc2)no1
not listed: [6]
inactive: all other assays above

CC(=O)NCCCS(=O)(=O)O
inactive: all assays above

Cc1ccccc1N=Nc1ccc(N=Nc2c(O)ccc3ccccc23)c(C)c1
active: [4] 10.7 µM [inconclusive] | [5] 8.41 µM | [9] 13.3 µM
not listed: [7]
inactive: all other assays above

CC(C)(C)C1CCCCC1O (stereo not given)
inactive: all assays above

CCOC(=O)CC(C)C
inactive: all assays above

CC(C)c1ccc2c(C(C)C)cc(C(C)C)c(S(=O)(=O)O)c2c1
inactive: all assays above

c1ccc(OCc2ccc(CCCN3CCOCC3)cc2)cc1
not listed: [6] | [9]
inactive: all other assays above

O=C(O)[C@@H]1[C@H]2C[C@H]3c4[nH]c5ccccc5c4CCN3C[C@@H]2CC[C@@H]1O
active: [9] 7.17 µM
not listed: [6]
inactive: all other assays above

C=C(C)C(=O)OC(C)C
inactive: all assays above

CCCCCOC(=O)c1ccc(O)cc1
active: [2] 62.4 µM [inconclusive] | [4] 55.6 µM [inconclusive] | [5] 17.4 µM
inactive: [1] | [3] | [7] | [9]

CC(C)(C)c1ccc(OCC2CO2)cc1 (stereo not given)
active: [5] 39.4 µM
not listed: [6]
inactive: all other assays above

N#CCc1cccc(C(F)(F)F)c1
inactive: all assays above

O=c1c2ccccc2nnn1CCl
inactive: all assays above

O=c1[nH]cnc2ccccc12
inactive: all assays above

COC(=O)C(C)=O
inactive: all assays above

Cc1ccc(C(C)c2ccc(C)c(C)c2)cc1C
inactive: all assays above

OCC1CC2CC1C1CCC(CO)C21 (stereo not given)
inactive: all assays above

CC(=O)OCCc1ccccc1
inactive: all assays above

CCCCCCc1ccc(N)cc1
active: [2] 15.5 µM [inconclusive] | [5] 21.7 µM
not listed: [6] | Aromatase (Homo sapiens)
inactive: all other assays above

ClC(Cl)(Cl)c1ccc(C(Cl)(Cl)Cl)cc1
not listed: Aromatase (Homo sapiens) | [9]
inactive: all other assays above

CC(C)NCC(O)COc1ccc(CC(N)=O)cc1 (stereo not given)
not listed: Aromatase (Homo sapiens)
inactive: all other assays above

CC[C@H](C)[C@H](N)C(=O)O
inactive: all assays above

COCCOCCOCCOCCOC
inactive: all assays above

N#CCCNCCC#N
not listed: Aromatase (Homo sapiens) | [9]
inactive: all other assays above

CCOC(=O)CC(=O)c1cc(F)c(Cl)nc1Cl
inactive: all assays above

Cn1c(=O)c2c(ncn2CC(O)CO)n(C)c1=O (stereo not given)
inactive: all assays above

O=C(NN1CCCC1)NS(=O)(=O)c1ccc(Cl)cc1
not listed: [7]
inactive: all other assays above

Cc1cccc(C(C)(C)C)c1O
not listed: [2] | [9]
inactive: all other assays above

CC(=O)O[C@@H]1C(=O)O[C@@H]2[C@H]1OC(=O)[C@@H]2OC(C)=O
not listed: [5]
inactive: all other assays above

C=C(C)C(=O)OCCOc1ccccc1
active: [5] 43.3 µM
not listed: [2] | Aromatase (Homo sapiens)
inactive: all other assays above

CC(=O)/C=C/C1C(C)=CCCC1(C)C (stereo not given)
not listed: [5]
inactive: all other assays above

CCC(C)N(C)C(=O)c1cc2ccccc2c(-c2ccccc2Cl)n1 (stereo not given)
not listed: [2] | Aromatase (Homo sapiens) | [8]
inactive: all other assays above

SC1CCCC1
not listed: [5]
inactive: all other assays above

CCCCC(CC)COCCCN (stereo not given)
not listed: [5]
inactive: all other assays above

COc1ccc2[nH]c(S(=O)Cc3ncc(C)c(OC)c3C)nc2n1 (stereo not given)
not listed: [4] | [9]
inactive: all other assays above

Nc1cnn([C@@H]2O[C@H](CO)[C@@H](O)[C@H]2O)c(=O)n1
not listed: [2] | [8] | [9]
inactive: all other assays above

CCOc1ccc2[nH]cc(C(=O)NCc3ccccc3)c(=O)c2n1
active: Aromatase (Homo sapiens) 61.1 µM
not listed: [5] | [6] | [9]
inactive: all other assays above

CN1CCC(OC(c2ccccc2)c2ccccc2)CC1
not listed: [5]
inactive: all other assays above

CCCCCCCCCC=O
not listed: [2] | [5]
inactive: all other assays above

C1CCC2OC2C1 (stereo not given)
not listed: [5] | [9]
inactive: all other assays above

Nc1ccc(C(=O)Nc2ccccc2N)cc1
active: [5] 33.5 µM | [9] 26.6 µM
not listed: [2] | [6]
inactive: all other assays above

CCOC(=O)C1=NN(c2ccccc2)C(=O)C1
not listed: [2]
inactive: all other assays above

C=Cc1c(C)c2cc3[nH]c(cc4nc(cc5nc(cc1[nH]2)C(C)=C5CCC(=O)O)C(CCC(=O)O)=C4C)c(C)c3C=C
active: [4] 4.25 µM [inconclusive] | [5] 1.06 µM
not listed: [2]
inactive: all other assays above

CCCCCCCCCCCCC(=O)O
not listed: [2] | [5]
inactive: all other assays above

Cc1cc(NC(=O)C(=O)O)cc(C)c1Oc1ccc(O)c2c1CCC2
active: [1] 0.0017 µM | [5] 38.6 µM
inactive: [2] | [4] | [6] | [7] | Aromatase (Homo sapiens)

CN(c1nccc(=O)[nH]1)C1CCN(c2nc3ccccc3n2Cc2ccc(F)cc2)CC1
not listed: [2] | [5]
inactive: all other assays above

C1=Cc2ccccc2C1
active: [9] 27.3 µM
not listed: [5]
inactive: all other assays above

CCCOc1ccc2nc(NC(=O)OC)[nH]c2c1
not listed: [4] | [9]
inactive: all other assays above

Oc1ccc(Sc2ccc(O)cc2)cc1
active: [4] 18.2 µM [inconclusive] | [5] 0.51 µM
not listed: [2]
inactive: all other assays above

CCOC(=O)C1=C(C)NC(C)=C(C(=O)OC)C1c1cccc([N+](=O)[O-])c1 (stereo not given)
not listed: [5] | [9]
inactive: all other assays above

O=C(c1ccc(O)cc1)c1ccc(O)cc1
active: [4] 17.4 µM [inconclusive] | [5] 2.73 µM
not listed: [2] | [9]
inactive: all other assays above

Cc1nc2ccccc2n1Cc1ccc(Cl)cc1
active: [6] 2.37 µM
not listed: [3] | [5] | [7]
inactive: all other assays above

O=C(O)Cn1c(C(=O)Nc2nc(-c3ccccc3Cl)cs2)cc2ccccc21
not listed: [3] | [9]
inactive: all other assays above
